In PubChem BioAssay AID624114 (Johns Hopkins Ion Channel Center, 2012):
Among all 4,000 compounds or so, about 15 (0.4%) were called active.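 The calls were made as follows: active = calcium fluorescence ratio, averaged over duplicates, at least 3 SD of the buffer-well ratio, meaning a nonspecific response in receptor-free cells; inactive = the rest.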 These entries were drawn from the full list.

Assay: nonspecific Ca2+ flux in HEK293 lacking MrgX1 – cell-based, Fluo-4 calcium flux, duplicate, counter-screen for MrgX1 allosteric activator project, primary screen (AID 624114)
Conditions: parental HEK293 calcium flux, Fluo-4 fluorescence ratio; at 10 µM

Row | SMILES | outcome
1 | O=C(NC1CCCCC1)C1c2ccccc2C(=O)N1Cc1ccco1 (stereo not drawn) | inactive
2 | Cc1cc2oc3ccc(NCCC4CCCN4C)cc3c(=O)c2cc1C (stereo not drawn) | inactive
3 | COCCCNC(=O)C1CCN(c2ccc(N3CCOCC3)nn2)CC1 | inactive
4 | Cc1cc(Br)ccc1NC(=O)c1cnc(N2CCN(c3ccccn3)CC2)c2ccccc12 | inactive
5 | Cc1ccc(S(=O)(=O)N(C)c2nc3ccccc3n3c(C(C)C)nnc23)cc1 | inactive
6 | CC1CCN(S(=O)(=O)c2nnc(NC(=O)COc3ccccc3F)s2)CC1 | inactive
7 | Cc1ccc(-c2nn(C(C)(C)C)c3ncnc(N)c23)cc1 | inactive
8 | CCC1CCCCN1CCNC(=O)c1[nH]c(C)c(C(C)=O)c1C (stereo not drawn) | inactive
9 | O=C(CSc1ncccn1)NC(=O)NCc1ccccc1 | inactive
10 | CC1CCCCN1S(=O)(=O)c1ccc(C(=O)Nc2nnc(-c3cccs3)o2)cc1 (stereo not drawn) | inactive
11 | O=C(Nc1nc2c(F)cc(F)cc2s1)C1COc2ccccc2O1 (stereo not drawn) | inactive
12 | O=C1C(=O)N(CC2COc3ccccc3O2)c2ccccc21 (stereo not drawn) | inactive
13 | COc1cccc(CNC(=O)C2CCN(S(=O)(=O)c3cccc4cccnc34)CC2)c1 | inactive
14 | COc1ccc(C(=O)NC(=S)NNC(=O)CCc2ccccc2)cc1 | inactive
15 | CCOC(=O)C1=C(O)/C(=C/c2cc(C)n(-c3ccccc3)c2C)N=C1C | inactive
16 | Cc1ccc2nc(Nc3ccccc3)cc(C)c2c1 | inactive
17 | Cc1ccc(Cc2cnc(N)s2)o1 | inactive
18 | O=C(CSc1nncn1-c1cccnc1)N1CCOCC1 | inactive
19 | COc1ccc(OC)c(C(=O)c2ccc(Cl)cc2)c1 | inactive
20 | CCCc1cc(=S)n2c([nH]c3ccccc32)c1C#N | inactive
21 | Nc1cc(OC(=O)c2ccccc2Br)nn1S(=O)(=O)c1ccccc1 | inactive
22 | CC(C)(C)n1c(=O)[nH]c2c(c1=O)CCC2 | inactive

Row | SMILES | outcome
23 | CCOC1CCCCC1NS(=O)(=O)c1ccc(Cl)cc1 (stereo not drawn) | inactive
24 | C=CCOc1cccc(C2C(C(=O)c3ccc(C)o3)=C(O)C(=O)N2c2nnc(C)s2)c1 (stereo not drawn) | inactive
25 | Cc1cccc(-n2c(Cc3cc(=O)[nH]c(=O)[nH]3)nnc2SC(C)C)c1 | inactive
26 | O=C1CCCc2c1nc(-c1cccc(Cl)c1)n2O | inactive
27 | Cc1nc(N2CCN(c3ccccn3)CC2)c2c(C)c(C(=O)Nc3ccc(F)c(Cl)c3)sc2n1 | inactive
28 | Cc1cc(C)n(CCNC(=O)CC2C(=O)NCCN2Cc2ccc(C)o2)n1 (stereo not drawn) | inactive
29 | COc1ccc(S(=O)(=O)N2CCN(C(=O)NC3CCCCC3)CC2)cc1 | inactive
30 | CCCCC(=O)Nc1ccc2c(c1)C(=O)NC2=O | inactive
31 | Cc1nn(-c2ccccc2)c(C)c1NC(=O)COc1ccc(Cl)cc1Cl | inactive
32 | Cc1ccc(-n2[nH]c(C)c(/C=N/N3C(=O)c4cccc5cccc(c45)C3=O)c2=O)cc1 | inactive
33 | COC(=O)Cc1cc(=O)n(-c2nc3ccccc3s2)[nH]1 | inactive
34 | O=C1C(Cc2ccc(O)cc2)NC(=S)N1Cc1ccccc1 (stereo not drawn) | inactive
35 | Clc1ccc(C=NC23CN4CN(CN(C4)C2)C3)cc1 | inactive
36 | CC(C)CC(=O)NC(=S)NNC(=O)c1cccc([N+](=O)[O-])c1 | inactive
37 | Cc1[nH][nH]c(=O)c1C(c1ccc(-c2ccc(Cl)cc2)o1)c1c(C)[nH][nH]c1=O | inactive
38 | O=C(Oc1ccc(C(=S)N2CCOCC2)cc1)c1ccc(F)cc1 | inactive
39 | COC(=O)c1ccc(C2C3=C(Nc4nnnn42)c2ccccc2OC3)cc1 (stereo not drawn) | inactive
40 | Clc1ccc(-c2nc3ccccn3c2CN2CCSCC2)cc1 | inactive
41 | CCOCc1nnc(NC(=O)CCC2CCCCC2)s1 | inactive
42 | Cc1ccc2nc(-c3ccc(NC(=O)CN(C)S(=O)(=O)c4ccccc4)cc3)sc2c1 | inactive
43 | Cc1ccc(N/C(N)=N/c2nc(C(F)(F)F)cc(C(F)(F)F)n2)cc1 | inactive
44 | Cc1cccc(NC(=O)C(C)N2C(=O)C3C4CC(C(Br)C4Br)C3C2=O)c1 (stereo not drawn) | inactive

Row | SMILES | outcome
45 | O=c1cc(CSc2ccccn2)nc(N2CCN(c3ccccc3)CC2)[nH]1 | inactive
46 | CCN(c1cccc(C)c1)S(=O)(=O)c1ccc(-c2coc(C)n2)cc1 | inactive
47 | CC(C)CC(=O)N/C(N)=N/c1nc2ccccc2s1 | inactive
48 | Cc1nn(-c2ccccc2)c2c1C(c1ccc(F)cc1)C(C#N)=C(N)O2 (stereo not drawn) | inactive
49 | CCOc1ccc(C(=O)NC2CCN(S(=O)(=O)CC)CC2)cc1 | inactive
50 | CCOC(=O)CNC(=O)CSc1nc2cccnc2n1CC | inactive
51 | Cc1nc(C)c(-c2csc(NCCc3ccccc3)n2)s1 | inactive
52 | C(=N\n1cnnc1)/c1cccnc1 | inactive
53 | Cc1cccc(NC(=O)COc2ccccc2C)n1 | inactive
54 | O=C(Nc1ccc(Br)cc1F)C1CC(=O)N(C2CCCCC2)C1 (stereo not drawn) | inactive
55 | COc1ccc(Cc2nc(-c3ccccn3)no2)cc1OC | inactive
56 | COC(=O)c1ccc(COC(=O)C2CCN(S(=O)(=O)c3c(Cl)cccc3Cl)CC2)o1 | inactive
57 | COCC(C)NC(=O)c1ccc(Cl)c(Cl)c1 (stereo not drawn) | inactive
58 | CCOc1ccc(C2=CC(c3ccccc3)n3ncnc3N2)cc1 (stereo not drawn) | inactive
59 | CCOC(=O)Cc1csc(SCc2cc(=O)oc3cc(O)ccc23)n1 | inactive
60 | O=C(Nc1ccc(Cl)cc1)Nc1ccc(Oc2cccnc2)nc1 | inactive
61 | O=C(COc1ccc(Cl)cc1)NC(=S)Nc1ccccc1N1CCOCC1 | inactive
62 | N#CC1=C(N)Oc2c(sc3ccccc23)C1c1ccco1 (stereo not drawn) | inactive
63 | O=C(CN1CCN(c2ccccn2)CC1)NC1CCCCC1 | inactive
64 | COc1ccc(S(=O)(=O)N2CCOCC2)c(C)c1C | inactive
65 | Cc1cc2ncn(CCCCOc3ccccc3)c2cc1C | inactive
66 | CCN(CC)c1ccc2oc(=O)c(C)nc2c1 | inactive

Row | SMILES | outcome
67 | CN1C(CC(=O)Nc2ccc(Br)cc2)c2ccccc2CC1(C)C (stereo not drawn) | inactive
68 | COc1ccc(C(=O)NC(=S)NC2CCCCC2)cc1 | inactive
69 | O=C(Nc1ccccc1Cl)N1CCN(c2ccc3nncn3n2)CC1 | inactive
70 | COC(=O)c1c(NC(=O)c2c(Cl)cnn2C)sc(C)c1C | inactive
71 | CCOC(=O)c1[nH]c2ccc(C)cc2c1N=C(C)N(C)C | inactive
72 | Cc1cccc(Cn2cnc3c(N)c(C)c(C)cc32)c1 | inactive
73 | Cc1ccc(OC(=O)c2cc3ccccc3o2)cc1 | inactive
74 | CCOC(=O)c1cn(Cc2cccc(C)c2)nn1 | inactive
75 | C=CCNC(=O)c1csc(-c2ccccc2)n1 | inactive
76 | O=C(c1cccs1)C1C(c2ccc(Br)cc2)NC(=S)NC1(O)C(F)(F)F (stereo not drawn) | inactive
77 | CC(=O)Nc1ccc(OC(=O)COc2ccc(Br)cc2)cc1 | inactive
78 | O=C(c1ccc(O)cc1)c1ccc(C(=O)O)c(C(=O)O)c1 | inactive
79 | O=C1Cc2ccccc2Sc2ccc(Cl)cc21 | inactive
80 | CC(Oc1ccc(F)cc1)C(=O)Nc1ccccc1C(=O)NC1CC1 (stereo not drawn) | inactive
81 | O=C(c1ccc(OC2CCN(C(=O)c3cccnc3)CC2)cc1)N1CCCCCC1 | inactive
82 | O=C(COC(=O)c1ccc(NS(=O)(=O)c2cccs2)cc1O)Nc1ccc(F)cc1 | inactive
83 | COc1cc(C(F)(F)F)nc2c(Br)c(C(C)(C)C)nn12 | inactive
84 | Cc1cc(Nc2cc(N3CCN(C)CC3)nc(Sc3ccc(NC(=O)C4CC4)cc3)n2)n[nH]1 | inactive
85 | CC(=O)N1c2ccc(S(=O)(=O)N3CCCC(C(=O)Nc4cccc(Cl)c4)C3)cc2CC1C (stereo not drawn) | inactive
86 | CCCCOC(=O)CNc1nnc(SCC(=O)OCC)[nH]c1=O | inactive
87 | COc1ccc(OC)c(Nc2nc3ccccc3n3cnnc23)c1 | inactive
88 | Fc1cccc(Cl)c1COc1ccc(-c2nnco2)cc1 | inactive
